Measured values reported in PubChem BioAssay AID1851 (National Center for Advancing Translational Sciences (NCATS), 2009).
Out of some 16,000 compounds screened, about 5,800 (36%) were called active. About 23% were inconclusive and are not listed. Calls come from the whole dose curve; as a rule, active = well fitted curve in the direction sought with a large enough effect; inconclusive = small, poorly fitted or top-dose-only effect, or effect the other way; inactive = no such curve, though single readings can be large or run the other way. The list shows a part of the results.

biological target: Cytochrome P450 2C19 (Homo sapiens) (UniProt P33261); experiment: Cytochrome panel assay with activity outcomes; settings: recombinant CYP, pro-luciferin dealkylation, luminescence, p450-cyp2c19; series mostly up to 57.1 µM
Sequence (P33261 whole entry, looked up): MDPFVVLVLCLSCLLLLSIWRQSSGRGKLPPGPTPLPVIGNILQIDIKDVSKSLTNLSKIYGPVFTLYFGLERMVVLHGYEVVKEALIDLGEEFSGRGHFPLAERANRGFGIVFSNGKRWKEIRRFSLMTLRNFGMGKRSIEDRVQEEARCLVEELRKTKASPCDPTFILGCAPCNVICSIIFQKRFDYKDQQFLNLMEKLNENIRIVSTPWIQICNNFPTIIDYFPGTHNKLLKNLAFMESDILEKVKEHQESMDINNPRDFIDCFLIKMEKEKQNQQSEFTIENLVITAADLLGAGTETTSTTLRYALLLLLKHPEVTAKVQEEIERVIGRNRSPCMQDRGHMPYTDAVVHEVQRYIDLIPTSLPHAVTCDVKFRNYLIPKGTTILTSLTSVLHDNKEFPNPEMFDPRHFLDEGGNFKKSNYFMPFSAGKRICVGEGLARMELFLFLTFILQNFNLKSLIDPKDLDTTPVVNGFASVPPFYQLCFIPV
% is set by controls: 0 for no effect and ±100 for the full control effect.

| Structure (SMILES) | AC50 | activity, negative = inhibition |
| --- | --- | --- |
| CCCC[C@@H]1CN2[C@H](c3ccc(Br)cc3)[C@H](C)CC[C@H]2C(=O)O1 | 3.98 µM (active) | – |
| COC(=O)c1cc(-c2ccccc2)sc1NC(=O)CN1C(=O)c2ccccc2C1=O | 7.08 µM (active) | – |
| N=C(N)SCc1nc(-c2ccc(Cl)cc2)no1 | 1 µM (active) | – |
| Cc1cnc(CNc2ccnc(-c3cccnc3)n2)cn1 | inactive | – |
| O=C(CN(c1ccccc1)S(=O)(=O)c1ccccc1)NCCSCc1ccco1 | 8.91 µM (active) | – |
| CN(C)C(=O)N1CCCC(C(=O)NCCc2ccccc2)C1 (stereo not drawn) | inactive | – |
| c1ccc(-c2ccc(N3CCCC4(CCNCC4)C3)cc2)cc1 | 15.8 µM (active) | – |
| COc1cccc(-c2nc(Nc3ccncc3)c3ccccc3n2)c1 | 3.16 µM (active) | – |
| O=C(O)[C@@H]1CCCNC1 | – | -17.7% [at 25.6 µM] (inactive) |
| COc1cc(CC(=O)O)c(C(C)=O)cc1OC | inactive | – |
| C=CCNC(=S)N1CCN(c2ncc3c(=O)c(C(=O)O)cn(CC)c3n2)CC1 | inactive | – |
| CC1=CC(=O)N(c2cccc(C(F)(F)F)c2)C1c1ccc(Cl)cc1 (stereo not drawn) | 2.24 µM (active) | – |
| O=C(O)C[C@H](Cc1ccccc1Cl)C(=O)O | – | 14.2% [at 11.4 µM] (inactive) |
| CC[N+](CC)(CC)CC(=O)Nc1c(C)cccc1C | inactive | – |
| CS(=O)(=O)N1CCC2(CCN(c3ccccc3)CC2)CC1 | inactive | – |
| COc1ccc2nc(NC(=O)C3CCN(S(=O)(=O)c4cccc5nsnc45)CC3)sc2c1 | 1.41 µM (active) | – |
| O=C(N[C@@H](c1ccccc1)[C@@H]1C[C@H]1C(=O)NCc1ccccn1)OCc1ccccc1 | 7.94 µM (active) | – |
| O=C(NNS(=O)(=O)c1ccc(Cl)cc1)C1CCN(Cc2ccccc2)CC1 | inactive | – |
| COc1ccccc1CNC(=O)CSc1nc2nc(C)cc(C)n2n1 | 10 µM (active) | – |
| CN(C)Cc1ccccc1-c1nc(N2CCOCC2)c2ccccc2n1 | inactive | – |
| CCn1c(SCC(=O)Nc2ccccc2C(=O)OC)nnc1-c1ccc(N)cc1 | 0.178 µM (active) | – |

| Structure (SMILES) | AC50 | activity, negative = inhibition |
| --- | --- | --- |
| CCN(CC)C(=O)c1cc2cc([N+](=O)[O-])ccc2s1 | 15.8 µM (active) | – |
| Cc1nc2cnc(Oc3cccc(Cl)c3)nc2n(CCC#N)c1=O | inactive | – |
| CC(=O)Nc1ccc(NC(=O)C/C(C)=N/NC(=O)C(=O)N2CCCC2)cc1 | inactive | – |
| CN(C)Cc1ccc(O)c(CN(C)C)n1 | – | -0.0983% [at 11.4 µM] (inactive) |
| Cc1ccc(/C=C/c2nnc(-c3ccc(C)cc3)o2)cc1 | inactive | – |
| CC/C=C\CC[C@H](O)C1=CCCCC1=O | – | 13.3% [at 11.4 µM] (inactive) |
| CCOC(=O)c1sc(NS(=O)(=O)c2ccccc2)nc1C | inactive | – |
| CN(C)Cc1ccccc1-c1cc(NCc2ccccc2)ncn1 | inactive | – |
| Cl/C(=C\n1cncn1)c1ccc(Cl)cc1Cl | inactive | – |
| CCCCCn1c(CN2CCN(c3cc(Cl)ccc3C)CC2)nc2c1c(=O)[nH]c(=O)n2C | 3.55 µM (active) | – |
| COC(=O)[C@@H]1CC[C@H](C)[C@@H](c2ccc(C)cc2)N1C(=O)c1ccc(/C=N\O[C@@H](C)c2cn([C@H]3COC[C@H]3O)nn2)cc1 | – | -29.4% [at 11.4 µM] (inactive) |
| CCOC(=O)N/N=C1/C[C@@H](O)[C@@H](O)[C@@H]2[C@@H]3C(=O)N(C4CCCCC4)C(=O)[C@H]3CC[C@@H]12 | – | -22.2% [at 11.4 µM] (inactive) |
| CN(C)c1ncc2nc(-c3cccs3)c(=O)n(Cc3cccs3)c2n1 | inactive | – |
| c1ccc(Cn2c(CN3CCCC3)nc3ccccc32)cc1 | 3.55 µM (active) | – |
| Nc1ccc(S(=O)(=O)Nc2ccc(Cl)nn2)cc1 | inactive | – |
| CC(C)(C)NC[C@H](O)COc1cccc2[nH]c(=O)[nH]c12 | inactive | – |
| O=C(Nc1cnc2ccccc2c1)c1cccc(-n2cnnn2)c1 | inactive | – |
| COc1cccc(Cn2c(=O)c(-c3cccc(C#N)c3)nc3cnc(N4CCN(C)CC4)nc32)c1 | inactive | – |
| CCOC(=O)COc1ccc(/C=C/[N+](=O)[O-])c(OCC(=O)OCC)c1 | 6.31 µM (active) | – |
| FC(F)(F)c1nc(N2CCCC2)ncc1-c1nnnn1-c1ccccc1 | 0.631 µM (active) | – |
| Cc1cc2[nH]c(=O)c3ccccc3n2n1 | inactive | – |

| Structure (SMILES) | AC50 | activity, negative = inhibition |
| --- | --- | --- |
| O=C(/C=C\C=C/c1ccc2c(c1)OCO2)N1CCCCC1 | inactive | – |
| CCCN(C(=S)Nc1ccccc1)C1CCS(=O)(=O)C1 (stereo not drawn) | inactive | – |
| CCN(CC)S(=O)(=O)c1cccc(C(=O)N[C@H](C(=O)OCC(=O)NC(=O)NC)C(C)C)c1 | 7.94 µM (active) | – |
| Cc1noc(C)c1C(=O)N1CCC2(CCN(C(=O)Nc3ccccc3)CC2)CC1 | inactive | – |
| Nc1ccc(S(=O)(=O)NC(=O)c2ccccc2)cc1 | inactive | – |
| CSc1nsc(SC)c1C(=O)Nc1ccc(C)cc1 | 8.91 µM (active) | – |
| O=C1Nc2ccccc2/C1=N/c1sc2c(c1C(=O)NCCc1ccccc1)CCCC2 | 2.51 µM (active) | – |
| OC(c1ccccc1)(c1ccc(F)cc1)C(c1ccccc1)N1CCOCC1 (stereo not drawn) | 2.82 µM (active) | – |
| CC1CCN(c2ccccc2NC(=S)NC(=O)c2cccs2)CC1 | 8.91 µM (active) | – |
| COc1ccc(O[C@H]2C=C[C@@H](c3ccccc3)O[C@@H]2CON=C(C)C)cc1 | – | -28.2% [at 11.4 µM] (inactive) |
| Cc1ccc2c(c1)C(=O)[C@@]1(O)CCN(c3ccccc3)C1=N2 | 7.94 µM (active) | – |
| CCc1ccc(C(C(=O)NCc2ccc(OC)cc2)N(CCOC)C(=O)Cc2cccs2)cc1 (stereo not drawn) | 5.62 µM (active) | – |
| Cn1cc(/C=N/n2cnc3scc(-c4ccccc4)c3c2=O)c2ccccc21 | 8.91 µM (active) | – |
| COc1cc2ccc(=O)oc2cc1O | inactive | – |
| O=C(N/N=C/c1c(Nc2cccc(C(F)(F)F)c2)nc2ccccn2c1=O)c1ccccc1 | 7.08 µM (active) | – |
| c1cc(CSSCc2ccncc2)ccn1 | 1.26 µM (active) | – |
| c1cncc(CNc2cc(-c3ccoc3)ncn2)c1 | inactive | – |
| Cc1cc(Oc2ccc(-c3ccccc3)cc2)nc(N2CCOCC2)n1 | 14.1 µM (active) | – |
| Cc1ccc(S(=O)(=O)NC(=O)OC23COCN2COC3)cc1 | – | 12.8% [at 11.4 µM] (inactive) |
| O=C(Nc1cccc(F)c1)N1CC[C@@]2(CCCN(C(=O)c3cnccn3)C2)C1 | inactive | – |
| Cc1ccc(C(=O)N2CCN(C3c4cccc5cccc(c45)C3NS(=O)(=O)c3ccccc3)CC2)cc1 (stereo not drawn) | 3.16 µM (active) | – |
